# Data reported in PubChem BioAssay (NCATS).
# Results filed as inconclusive are left out. Active and inactive are the calls of the source. Calls come from the whole dose curve; as a rule, active = well fitted cell-killing curve with a large enough effect; inconclusive = small, poorly fitted or top-dose-only effect; inactive = flat fitted curve, though single readings scatter.
# Test: qHTS of pediatric cancer cell lines to identify multiple opportunities for drug repurposing: Primary screen for TC32 cells (AID 1347089); note: nearly all actives have a fitted effect of over 60% in size
# Details: TC32 Ewing sarcoma viability, CellTiter-Glo luminescence, 48 h; series mostly up to 45.8 µM; activity change, negative = cytotoxic: at the top concentration
# Source text: Drug repurposing or repositioning has been offered as a strategy for drug development in oncology programs. This approach has special potential for childhood cancers and other rare or orphan diseases, where the expected return on new drug development has been a disincentive to pharmaceuticals.
# In this project we exploit the poly-pharmacology of drugs to discover new indications via phenotypic screening of a panel of 19 well-characterized cell lines derived from solid tumors seen in children and adolescents. The goal is to identify approved drugs with previously unrecognized anticancer properties that has the potential to reveal new mechanisms and biological processes involved in carcinogenesis or drug resistance. We employed a titration-based paradigm (quantitative high-throughput screening or qHTS), where all compounds were tested at multiple concentrations for their effect on cell viability. Concentration-response curves (CRCs) were derived directly from the primary screen, and both potency and efficacy values were used to identify compounds with robust bioactivity profiles. We screened the NIH Chemical Genomics Center (NCGC) Pharmaceutical Collection (NPC) and Mechanism Interrogation Plate (MIPE) small molecule collections of approved and investigational compounds against these cell lines; and measured metabolically active cells after 48 hours of compound treatment as a proxy for cell viability.
# Assay Submitter: Nathalia J. Martinez, National Center for Advancing Translational Sciences, National Institutes of Health, Rockville, MD, USA; email: natalia.martinez@nih.gov
# [1] Shen, M et al. Quantitative high-throughput phenotypic screening of pediatric cancer cell lines identifies multiple opportunities for drug repurposing. Oncotarget 2017 Dec 19;9(4):4758-4772. PMID 29435139.
# The cells were obtained from University of North Carolina (UNC), Pediatric Preclinical Testing Program (PPT), and Coriell Institute (CI).
# qHTS cell viability assay:
# Cells were assayed in growth media at a density of 500-1,000 cells/well. Five microliters of cells were dispensed into 1,536-well, white, solid-bottom, TC-treated plates (Greiner Bio One) using a multidrop dispenser and incubated at 37 degrees C, 5% CO2, under a humidified atmosphere for 5 hours. Twenty-three nanoliters of compounds and controls (neutral control DMSO or positive control bortezomib at final concentration of 2.3 uM) were subsequently transferred by Kalypsys pintool. For primary screens, the MIPE collection was tested at 11-point dilutions (final concentrations range from 0.78 nM to 46 µM) and the NPC collection at 8-point dilutions (final concentrations range from 0.59 nM to 46 µM). Compounds tested in follow-up screens were assayed at 11-point dilutions. Cells were incubated for 48 hours, followed by addition of 3 uL of CellTiter-Glo (Promega). After a 15min incubation at room temperature, samples were analyzed for luminescence intensity using a ViewLux High-throughput CCD imager equipped with clear filters.
# % is set by controls: 0 for no effect and ±100 for the full control effect.
Structure (SMILES),"activity change, negative = cytotoxic",Potency
O=C(CCNNC(=O)c1ccncc1)NCc1ccccc1,9.07% (inactive),
NC(=Nc1ccccc1)Nc1ccccc1,,inactive
C[C@]12CCC(=O)C=C1CC[C@@H]1[C@@H]2CC[C@@]2(C)[C@H]1CC[C@]2(O)C(=O)CO,11.2% (inactive),
NC(=O)c1cn(Cc2c(F)cccc2F)nn1,16.6% (inactive),
CC(=O)OCC1=C(C(=O)O)N2C(=O)[C@@H](NC(=O)Cc3cccs3)[C@H]2SC1,4.92% (inactive),
CCN1CCC[C@H]1CNC(=O)c1c(O)c(Cl)cc(Cl)c1OC,9.46% (inactive),
CCN(CC)CC(=O)Nc1c(C)cccc1C,1.44% (inactive),
NC(Cc1ccc(Cl)cc1)C(=O)O (stereo not given),11.6% [at 0.594 µM] (inactive),
Brc1c(NC2=NCCN2)ccc2nccnc12,3.4% (inactive),
CCOC(=O)C1=C(C)NC(C)=C(C(=O)OC)C1c1cccc([N+](=O)[O-])c1 (stereo not given),7.95% (inactive),
COc1cc(C(=O)OCCCN2CCCN(CCCOC(=O)c3cc(OC)c(OC)c(OC)c3)CC2)cc(OC)c1OC,-6.23% (inactive),
CC(C)(C)NCC(O)c1cc(O)cc(O)c1 (stereo not given),5.54% (inactive),
Cc1ccc(=O)n(-c2ccccc2)c1,12.7% (inactive),
CN1C(=O)CC[C@H]1c1cccnc1,7.25% (inactive),
COc1ccc([C@@H]2Sc3ccccc3N(CCN(C)C)C(=O)[C@@H]2OC(C)=O)cc1,10.3% (inactive),
COC(=O)[C@H]1[C@H]2C[C@@H]3c4[nH]c5cc(OC)ccc5c4CCN3C[C@H]2C[C@@H](OC(=O)c2cc(OC)c(OC)c(OC)c2)[C@@H]1OC,4.18% (inactive),
CC(=O)[C@@]1(O)CC[C@H]2[C@@H]3CCC4=CC(=O)CC[C@]4(C)[C@H]3CC[C@@]21C,4.89% (inactive),
C[N+](C)(C)CCOC(N)=O,9.66% (inactive),
CN(C)CCN(Cc1cccs1)c1ccccn1,2.08% (inactive),
C(=C\c1ccccc1)/CN1CCN(C(c2ccccc2)c2ccccc2)CC1,0.533% (inactive),

Structure (SMILES),"activity change, negative = cytotoxic",Potency
CCCN(CCC)C(=O)C(CCC(=O)O)NC(=O)c1ccccc1 (stereo not given),8.22% (inactive),
CN(C)CCCN1c2ccccc2Sc2ccccc21,-12.7% (inactive),
O=C(O)CP(=O)(O)O,-2.12% (inactive),
CCN(CC)CCOCCOC(=O)C1(c2ccccc2)CCCC1,12.8% (inactive),
COCCCC/C(=N\OCCN)c1ccc(C(F)(F)F)cc1,-2.36% (inactive),
COC(=O)[C@@H](N)Cc1ccc(O)c(O)c1,-0.358% (inactive),
CC(=O)Nc1nnc(S(N)(=O)=O)s1,15.7% (inactive),
CCCCNC(=O)NS(=O)(=O)c1ccc(C)cc1,2.44% (inactive),
C[C@]12C=CC(=O)C=C1CC[C@H]1[C@@H]3C[C@@H](O)[C@](O)(C(=O)CO)[C@@]3(C)C[C@H](O)[C@@]12F,9.08% (inactive),
O=C(O)CCCCCCCC(=O)O,5.63% (inactive),
CCO/C([O-])=N/c1c[n+](N2CCOCC2)no1,4.68% (inactive),
NC(=O)c1ncn([C@@H]2O[C@H](CO)[C@@H](O)[C@H]2O)c1O,4.09% (inactive),
CCCCNc1c(C(=O)OCC)c(C)nc2c1cnn2CC,2.65% (inactive),
CN=C(NC#N)NCCSCc1nc[nH]c1C,11.1% (inactive),
CCCN(CCC)CCc1cccc2c1CC(=O)N2,3.62% (inactive),
CN1CCN(C2=Nc3ccccc3Oc3ccc(Cl)cc32)CC1,4.49% (inactive),
CN1CCN(CC(=O)N2c3ccccc3C(=O)Nc3cccnc32)CC1,4.32% [at 4.81 µM] (inactive),
COc1cc(Cc2cnc(N)nc2N)cc(OC)c1OC,1.29% (inactive),
CCCC(C(=O)OCCN(CC)CC)(c1ccccc1)c1ccccc1,-14.3% (inactive),
C[N+](C)(C)CCOC(=O)CCC(=O)OCC[N+](C)(C)C,7.08% (inactive),
